Source: PubChem
An excerpt weighted towards active compounds, which were near 3.4% of everything screened.
AmpC no deterg = qHTS Inhibitors of AmpC Beta-Lactamase (assay without detergent). AmpC nitrocefin hydrolysis, absorbance 480 nm, 0.0001% Triton. Potency, µM (titrated, usually from 57.1 µM), usual class: inhibitors. 0.52% of 330,000 active. AID 485341, 2010; also: nearly all actives have a fitted effect of over 20% in size
Target sequence (P00811 whole entry, looked up): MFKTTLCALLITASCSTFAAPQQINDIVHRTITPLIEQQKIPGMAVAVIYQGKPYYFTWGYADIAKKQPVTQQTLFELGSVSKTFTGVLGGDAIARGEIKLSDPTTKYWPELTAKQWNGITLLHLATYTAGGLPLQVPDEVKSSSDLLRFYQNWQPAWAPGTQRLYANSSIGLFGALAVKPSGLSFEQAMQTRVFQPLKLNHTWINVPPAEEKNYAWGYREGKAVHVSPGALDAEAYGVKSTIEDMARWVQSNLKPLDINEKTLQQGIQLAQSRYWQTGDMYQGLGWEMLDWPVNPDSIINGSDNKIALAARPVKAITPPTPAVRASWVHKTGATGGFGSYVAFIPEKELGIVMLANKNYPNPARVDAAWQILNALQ
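AmpC (5.3 nM in the dispensed reagent) in 20 mM phosphate pH 7.0 with 0.01% (detergent screen) or 0.0001% Triton X-100 was preincubated with compounds for 15 min at room temperature. Nitrocefin was then added from an 800 uM solution, and hydrolysis was followed at 480 nm.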
RE007 growth inh = qHTS Assay for Inhibitors of the HIV-1 protein Vpr. S. pombe RE007 Vpr strain, BacTiter-Glo ATP luminescence, 24 h. Potency, µM (series often up to 92.2 µM), actives largely listed as inhibitors. 0.21% of 360,000 active. AID 651644, 2012; active = well fitted falling curve with a large enough effect; inconclusive = small, poorly fitted or top-dose-only effect; inactive = no such curve, though single readings can be large or run the other way; also: nearly all actives have a fitted effect of over 50% in size
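Fission yeast strain RE007, carrying one chromosomally integrated HIV-1 vpr copy, was seeded at OD 0.01 in PMG+AL medium with 23 nL pinned compound. After 24 h at 30 °C and 99% humidity, viability was read by BacTiter-Glo luminescence.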
Sm TGR block = qHTS Assay for the Inhibitors of Schistosoma Mansoni Peroxiredoxins; Potency, µM (series often up to 114 µM), actives largely listed as inhibitors; purified TGR, DTNB reduction, TNB absorbance 405 nm; 3% of 360,000 active; Schistosoma mansoni thioredoxin glutathione reductase (TGR), Q962Y6; AID 485364, 2010; also: nearly all actives have a fitted effect of over 60% in size
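Kinetic colorimetric format: TGR-catalysed, NADPH-driven DTNB reduction monitored via TNB absorbance. Enzyme dispensed at 20 nM; compound exposure 15 min at room temperature before reaction start.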
AmpC inh detg = qHTS Inhibitors of AmpC Beta-Lactamase (assay with detergent) | AmpC hydrolysis of nitrocefin, absorbance 480 nm, 0.01% Triton | Potency, µM (series often up to 114 µM), most hits filed as inhibitors | 0.041% of 370,000 active; also: nearly all actives have a fitted effect of over 25% in size
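20 mM phosphate pH 7.0 + 0.01% (detergent screen) or 0.0001% Triton X-100; 5.3 nM AmpC reagent; cpd preinc 15 min RT; nitrocefin (800 uM stock) to start; A480 q20 s × 4 min; Activity was normalised to no-enzyme and no-compound control wells.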
Giardia FBPA inh = qHTS Assay for Inhibitors of Fructose-1,6-bisphosphate Aldolase from Giardia Lamblia; Potency, µM (highest dose often 59.6 µM), actives largely listed as inhibitors; 0.71% of 290,000 active; purified Giardia FBPA; AID 2451, 2010; A8B2U2; also: nearly all actives have a fitted effect of over 55% in size
Target sequence (A8B2U2 whole entry, looked up): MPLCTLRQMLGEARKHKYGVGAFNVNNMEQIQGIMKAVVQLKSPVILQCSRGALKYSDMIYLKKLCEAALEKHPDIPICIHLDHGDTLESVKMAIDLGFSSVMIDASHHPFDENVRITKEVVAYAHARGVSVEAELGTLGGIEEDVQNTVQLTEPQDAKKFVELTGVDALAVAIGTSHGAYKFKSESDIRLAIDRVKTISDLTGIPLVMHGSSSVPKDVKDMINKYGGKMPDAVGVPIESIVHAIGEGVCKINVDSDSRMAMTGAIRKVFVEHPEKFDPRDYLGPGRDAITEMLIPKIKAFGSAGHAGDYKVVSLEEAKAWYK
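40 nM FBPA preincubated 10 min at RT with compound (up to 57.5 uM final), then substrate plus GAPDH/TPI/NAD/arsenate coupling and diaphorase/resazurin added. Fluorescence read after 20 min at RT, 525/598 nm.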
Numbers stand for hits; – = inactive; ? = inconclusive; · = not tested or not shown; [ ] = dose if it differs, or a comment. Unless noted, calls follow the shape of the dose curve; as a rule, active = well fitted curve in the direction sought with a large enough effect; inconclusive = small, poorly fitted or top-dose-only effect, or another doubt; inactive = no such curve, though single readings can be large; an effect the other way counts as inactive or inconclusive.

SMILES | AmpC no deterg | RE007 growth inh | Sm TGR block | AmpC inh detg | Giardia FBPA inh
O=C1NC(c2ccccc2)C(C(=O)c2cccs2)C(O)(C(F)(F)F)N1 (centres undefined) | – | – | 31.6µM | ? | –
O=C(CNC(=O)c1ccccc1O)N/N=C/c1cc(Br)ccc1OC(=O)/C=C/c1ccco1 | 3.16µM | – | ? | – | –
COC(=O)c1ccc(-n2c(C)cc(C(=O)COC(=O)C3=COCCO3)c2C)cc1 | – | – | · | · | ·
Cc1ccc(C)c(N2CCN(C(=O)c3ccc(CS(=O)(=O)c4ccccc4C)o3)CC2)c1 | – | – | 25µM | ? | –
CC1CCCN(S(=O)(=O)c2ccc(C(=O)Nc3nnc(-c4ccccc4Cl)o3)cc2)C1 (centres undefined) | – | – | – | – | ?
COc1ccc(CC(=O)N2CCN(S(=O)(=O)c3ccc(Cl)s3)CC2)cc1 | – | – | – | – | ·
COc1ccc(CN(C2CCCC2)S(=O)(=O)c2ccc(-n3cnnn3)c(OC)c2)cc1OC | – | – | – | – | –
CN(Cc1ccncc1)C1CC(=O)N(c2ccc(Cl)cc2)C1=O (centres undefined) | – | 50µM | ? | ? | –
Cc1ccc(C(=O)NCCNC(=O)CN2CCOCC2)cc1 | – | – | – | – | –
O=C(COc1ncnc2ccc(Br)cc12)NCc1ccc2c(c1)OCO2 | – | – | – | – | –
Cc1ccc(/C=c2\sc3n(c2=O)CN(c2ccc(Br)cc2)CN=3)o1 | – | – | 13µM | – | ?
COC(=O)C1(C)NC(c2ccc(O)cc2)C2C(=O)N(c3ccc(F)cc3)C(=O)C21 (centres undefined) | – | – | – | – | –
CC(=O)C1=C(C)N(Cc2ccccc2)C(=O)N[C@H]1c1ccco1 | – | – | 17.8µM | – | –[12.9 µM]
Cc1ccc(-c2cc(C(=O)OCC(=O)N(C)C3CCS(=O)(=O)C3)c3ccccc3n2)o1 (centres undefined) | – | – | 14.1µM | – | –
CC(Sc1nnc(-c2ccccc2F)n1C)C(=O)Nc1ccc(N2CCOCC2)cc1 (centres undefined) | · | – | · | · | ·
CC1CN(C2CCN(S(=O)(=O)c3ccc(F)cc3)CC2)CC(C)O1 (centres undefined) | – | – | 40µM | – | –
O=C(N/N=C/c1cccnc1)c1ccc(O)cc1 | – | – | – | – | –
NS(=O)(=O)c1ccc(N2CCN(CCOc3ccc(Cl)cc3)CC2)nc1 | – | – | – | – | –
O=c1ccc2c(o1)/C(=C/C=C(Cl)Cl)CCC2 | – | – | 22µM | – | ?
CC(C)(O)/C=C1/Oc2ccccc2C1N1CCCCC1 (centres undefined) | – | – | 35.5µM | – | –
C=CC(=O)N=c1sc2ccccc2n1-c1ccccc1 | – | – | 39.8µM | – | –
COc1cc(CC(=O)OCC(=O)N2CC(C)CC(C)C2)cc(OC)c1OC (centres undefined) | – | – | – | – | –
Cc1nc(N2CCCC2)c2ccsc2n1 | – | – | – | ? | –
Cc1ccc2c(c1)NC(=O)C(CC(=O)Nc1cc(Cl)ccc1C)O2 (centres undefined) | · | · | – | – | ·
O=C(NC(=S)Nc1ccc2c(c1)OCCO2)c1ccco1 | – | – | 16µM | – | ?
SMILES | AmpC no deterg | RE007 growth inh | Sm TGR block | AmpC inh detg | Giardia FBPA inh
CSc1nc(=S)n(-c2ccccc2)c(C)c1C(C)=O | – | – | 40µM | – | ?
CC(=O)c1ccc(N2CCN(C(=O)c3ccc(Cl)c(NC4=NC5CS(=O)(=O)CC5S4)c3)CC2)cc1 (centres undefined) | – | – | – | – | ·
Cc1ccccc1OCCN1CCC(Cc2ccccc2)CC1 | –[2.29 µM] | – | – | – | ?
COc1ccc(C)cc1NC(=O)c1cc2ccccn2n1 | · | · | – | – | ·
Oc1cc2c(cc1CN1CCN(c3ncccn3)CC1)OCO2 | – | – | 1µM | – | ·
O=C(CNC(=O)c1ccccc1)NCCc1ccc(O)c(O)c1 | – | · | 3.16µM | – | –
c1ccc(N=NC2=NN(c3ccccc3)CS2)cc1 | · | – | · | · | ·
C=CCc1ccc(O)c(-c2cc(CC=C)ccc2O)c1 | – | ? | 56µM | – | –
O=c1c2[nH]c3ccc(F)cc3c2nc2n1CCCS2 | – | – | – | – | –
CCOc1ccc(-c2nnc3ccc(SCC(=O)NCc4ccco4)nn23)cc1 | – | – | – | – | –
CCOc1ccc(NC(=O)CC2SC(=O)N(c3ccccc3)C2=O)cc1 (centres undefined) | – | – | ? | – | –
CCc1ccc(N2Cc3ccccc3C2)cc1 | – | – | 18µM | – | –
Cc1ccc(C)c(N=Cc2cc3c(cc2[N+](=O)[O-])OCO3)c1 | – | – | – | – | 3.15µM
CCCOc1ccccc1NC(=O)/C=C/C(N)=O | – | ? | 3.16µM | – | –
COc1cccc(N2C(=O)[C@H]3C(C(=O)c4cnccn4)=NN[C@H]3C2=O)c1 | – | – | 45µM | – | ?
COc1ccccc1N1C(=S)NC2CS(=O)(=O)CC21 (centres undefined) | – | – | – | – | –
CC(=O)c1cccc(NC2c3ccccc3C(=O)N2Cc2ccc3c(c2)OCO3)c1 (centres undefined) | – | – | – | ? | –
COc1ccc(-n2c(SCC(=O)Nc3ccc(NC(C)=O)cc3)nc3c([nH]c4ccccc43)c2=O)cc1OC | – | – | – | ? | ·
Cc1ccc(/C=C2/NC(=O)N(c3ccccc3)C2=O)o1 | – | 63µM | 32µM | – | –
CN(C)C(=O)CN1CCN(C(=O)CCl)CC1 | – | – | 45µM | ? | –
O=C(O)Cc1nc(-c2cccnc2)sc1-c1ccc(Br)cc1 | – | – | 11µM | – | –
COc1cccc2[nH]c(C(=O)NC(C)c3ccccc3)cc12 (centres undefined) | – | – | – | – | –
N#C/C(=C/c1ccc(N2CCCCC2)o1)C(=O)Nc1ccc(Cl)cc1 | – | – | ? | – | –
O=C1C(Cl)=C(NCCN2CCCCC2)C(=O)c2ccccc21 | – | – | 22µM | – | ?
CCCN(Cc1cc2cc(OC)ccc2[nH]c1=O)C(=O)c1ccco1 | – | – | 39.8µM | – | –
SMILES | AmpC no deterg | RE007 growth inh | Sm TGR block | AmpC inh detg | Giardia FBPA inh
Cc1cccc(-c2noc(-c3ccccc3C(=O)NCc3ccco3)n2)c1 | – | – | 22µM | – | –
O=C(C1=NN[C@@H]2C(=O)N(c3cccc(F)c3)C(=O)[C@H]12)c1ccc2ccccc2n1 | – | – | ? | – | –
CC(=O)NC1=C(NC2CCS(=O)(=O)C2)C(=O)c2ccccc2C1=O (centres undefined) | – | – | 0.708µM | – | ?
CC1Cn2c(CCc3ccccc3)nnc2S1 (centres undefined) | – | – | – | – | –
NS(=O)(=O)c1ccc(Oc2ccc(S(N)(=O)=O)cc2)cc1 | – | – | – | – | –
O=C(CCl)N(Cc1cc(=O)[nH]c2ccccc12)c1ccccc1 | – | · | 3.55µM | – | –
C/C(Cn1nnc([N+](=O)[O-])n1)=N\NC(=O)c1ccc(C)cc1 | – | – | – | ? | ?
CCOC(=O)/C(=C\c1ccccc1)C(=O)c1cc(C(C)=O)c(Nc2ccccc2)s1 | – | – | – | – | –
Cc1ccc(C2C(/C=C3/SC(=S)NC3=O)=C(c3cccs3)Oc3ccccc32)cc1 (centres undefined) | 6.31µM | – | – | – | –
